Consider 40 compounds from PubChem BioAssay (Tox21).

Inconclusive results are not listed. Entries that show only a call come without a potency. The source holds several records for some structures; these can differ, active in one and inactive in another. Activity calls are given as the source filed them. The call rests on the fitted dose curve; in most records, active means well fitted cell-killing curve with a large enough effect in the repeat runs; inconclusive means weak or mixed curves, or effect the other way; inactive means flat fitted curve, though single readings scatter.
Potency means the concentration at half of the fitted maximal effect.

The assay in a line: qHTS RealTime-Glo MT Cell Viability Assay in HEK293 cells - 16 hour (AID 1224872). Further: nearly all actives have a fitted effect of over 50% in size. On activity change, negative = cytotoxicity: top concentration of the series differs between compounds. To be noted: RealTime-Glo luminescence; series mostly up to 76.8 µM. The source says: National Center for Advancing Translational Sciences [NCATS]
NIH Chemical Genomics Center [NCGC]
U.S. Environmental Protection Agency [EPA]
National Institutes of Environmental Health Sciences [NIEHS]
National Toxicology Program [NTP]
U.S. Food and Drug Administration [FDA]
Measure of cell viability is critical in the cell-base assay. Analysis of cell viability is necessary for the characterization of cell responses to cytotoxic drugs and environmental stress. A RealTime-Glo MT Cell Viability Assay to monitor cell viability in real time of continues cell culture during 40 hours of compound treatment was used to screen Tox21 10K library compounds in Hek293 cells. The RealTime-Glo MT Cell Viability Assay is a nonlytic, homogeneous, bioluminescent method to measure cell viability in real time using a simple, plate-based method. The assay involves adding NanoLuc luciferase and a cell-permeant prosubstrate to cells in culture. Viable cells reduce the proprietary prosubstrate to generate a substrate for NanoLuc luciferase. This substrate diffuses from cells into the surrounding culture medium, where it is rapidly used by the NanoLuc Enzyme to produce a luminescent signal. The signal correlates with the number of viable cells, making the assay well suited for cytotoxicity studies.
Tox21 Assay Protocol Summary:
The mixture of Hek293 cell suspension and reagents were dispensed at 600cells/6 ul/well in 1536-well tissue culture treated black solid bottom plates using a Multidrop dispenser. After the assay plates were incubated at a 37 C/5% CO2 incubator for 5 hours, 23 nL of compounds dissolved in DMSO, positive and negative controls was transferred to the assay plate by a pintool work station. The plates were incubated at 37 C for 40 hours. The luminescence intensity were measured at 0h, 8h, 16h, 24h, 32h and 40h time points using ViewLux plate reader during compound treatment.
In general terms: qHTS replaces the single test concentration by a dilution series.
`CCOC(=O)NC(C)(C)Cc1ccc(Cl)cc1`: the Potency entry was “inactive”.
Still for that read-out and setting: the result for `CCCCOC(C)=O` reads “inactive”; that for `C=C1C[C@@H]2[C@H](CC[C@]3(C)C(=O)CC[C@@H]23)[C@@]2(C)C=CC(=O)C=C12`, “inactive”; that for `O=C(O)C(Br)(Br)Br`, “inactive”.
The same measure, in the same setting: the result for `CCC(C)C(C)(COC(N)=O)COC(N)=O` (stereo not given) reads “inactive”; that for `CC[C@H](N)c1ccccc1`, “inactive”.
With `ClCOCCl`, the Potency entry is “inactive”.
On to `NCCOS(=O)(=O)O`, for which the Potency entry is “inactive”.
For `CCCCCCCCSC(=O)Oc1cc(Cl)nnc1-c1ccccc1`, the Potency entry is “inactive”.
Still for that read-out and setting: as for `Cc1ccc2cc(C)ccc2c1`, the entry is “inactive”; as for `CCOP(=S)(OCC)SCCl`, “inactive”; as for `CCOC(=O)C(SP(=S)(OC)OC)c1ccccc1` (stereo not given), “inactive”.
In the case of `CC(Cc1ccccc1)NCCCCl` (stereo not given), the Potency result is “inactive”.
As for `CC(C)(N)Cc1ccc(Cl)cc1`, the Potency entry is “inactive”.
`CN1COCN(Cc2cnc(Cl)s2)/C1=N\[N+](=O)[O-]`: the Potency entry was “inactive”.
On the same count and under the same terms, the result for `CS(=O)(=O)c1ccc(C(=O)C2C(=O)CCCC2=O)c(Cl)c1COCC(F)(F)F` reads “inactive”; that for `O=C(Cl)C(Cl)Cl`, “inactive”.
Still for that read-out and setting: the result for `C=C1CC[C@@]2(O)[C@H]3Cc4ccc(O)c5c4[C@@]2(CCN3CC2CC2)[C@H]1O5` reads “inactive”; that for `C/C=C/CC#N`, “inactive”.
The same measure, in the same setting: the result for `CCOC(=O)c1ncn2c1CN(C)C(=O)c1c(I)cccc1-2` reads “inactive”; that for `CCCOC(=O)Cc1ccc(OCC(=O)N(CC)CC)c(OC)c1`, “inactive”.
For the compound `[P]#[In]`, the Potency entry was “inactive”.
With `NC(=O)OCCCc1ccccc1`, the Potency result is “inactive”.
With `CN(C)CCN(C)C`, the Potency entry is “inactive”.
As for `COc1cccc(C=O)c1`, the Potency result is “inactive”.
With `CC(C)NCC(O)c1ccc([N+](=O)[O-])cc1` (stereo not given), the Potency entry is “inactive”.
In the case of `Cc1ccc(S(=O)(=O)N[C@@H](CCCCN)C(=O)CCl)cc1`, the Potency entry was “inactive”.
On to `O=c1[nH]c2ccccc2o1`, for which the Potency result is “inactive”.
On to `ClC1=C(Cl)C2(Cl)C(CBr)CC1(Cl)C2(Cl)Cl` (stereo not given), for which the Potency is 43.6 µM (active) and inactive.
The same measure, in the same setting: the result for `Clc1nc(Cl)nc(Nc2ccccc2Cl)n1` reads “inactive”; that for `CCC(CC)(CNC(=O)CCCO)c1cccc(OC)c1`, “inactive”.
On the same count and under the same terms, as for `COC1=CC(=O)O[C@@H](/C=C/c2ccccc2)C1`, the entry is “inactive”.
With `CCCCCCC(=O)CCCCCC/C=C/C[C@@H](O)[C@H](O)[C@@](N)(CO)C(=O)O`, the activity change, negative = cytotoxicity is -2.21% [at 15.8 µM] (inactive).
As for `CCOP(=O)(CN(CCO)CCO)OCC`, the Potency result is “inactive”.
On the same count and under the same terms, as for `NC1(c2ccccc2)CCCCC1`, the entry is “inactive”; as for `CC(C)C(C)(N)C#N` (stereo not given), “inactive”; as for `C[C@H](N)C(=O)c1ccccc1`, “inactive”.
Still for that read-out and setting: the result for `C=C(Cl)CSC(=S)N(CC)CC` reads “inactive”; that for `CC(C)[N+](C)(CCC(C(N)=O)(c1ccccc1)c1ccccc1)C(C)C`, “inactive”; that for `C1CN2CCC1CC2`, “inactive”.
